Screens (PubChem)
MCF10A rerep: induces DNA re-replication in MCF 10a normal breast cells | MCF 10A DNA re-replication, Hoechst nuclear intensity, 48 h | Potency, µM (titrated, usually from 46.1 µM), for the others: top-dose activity, positive = re-replication, hits mostly activators | actives 2.9% (n = 350,000) | AID 624296; further: potency means the concentration at half of the fitted maximal effect; % of control where 0% means no effect; nearly all actives have a fitted effect of over 50% in size
RORgamma inh: inhibitors of mouse ROR gamma transcriptional activity; AID 2551; Drosophila S2 Gal4-RORgamma UAS-luciferase reporter, 20 h; Potency, µM (top dose mostly 53.6 µM), inactives show at the top dose activity change, negative = inhibition, most hits filed as inhibitors; actives 5.4% (n = 310,000); further: potency means the concentration at half of the fitted maximal effect; on the % scale 0 is the no-effect control and ±100 the full control effect; nearly all actives have a fitted effect of over 60% in size
Target sequence (P51450 whole entry, looked up, the tested form may be a part): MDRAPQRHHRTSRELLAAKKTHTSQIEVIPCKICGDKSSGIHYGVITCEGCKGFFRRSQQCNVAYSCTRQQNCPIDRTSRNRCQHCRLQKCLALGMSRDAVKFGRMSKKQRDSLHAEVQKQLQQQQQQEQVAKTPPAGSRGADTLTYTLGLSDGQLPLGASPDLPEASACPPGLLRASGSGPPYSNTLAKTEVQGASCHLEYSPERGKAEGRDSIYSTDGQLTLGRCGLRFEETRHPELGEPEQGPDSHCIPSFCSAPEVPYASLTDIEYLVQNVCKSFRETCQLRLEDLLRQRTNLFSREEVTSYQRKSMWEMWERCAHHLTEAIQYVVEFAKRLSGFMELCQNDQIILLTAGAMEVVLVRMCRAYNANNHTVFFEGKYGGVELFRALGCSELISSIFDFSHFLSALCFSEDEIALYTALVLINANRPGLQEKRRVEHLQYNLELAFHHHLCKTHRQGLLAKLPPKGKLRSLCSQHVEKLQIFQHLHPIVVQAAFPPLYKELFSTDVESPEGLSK
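Stable Schneider cell line, Gal4 DNA-binding domain fused to ROR gamma, UAS-luciferase. Cmpd 1 hr RT → CuSO4 700 uM final → 20 hr RT → luciferase reagent 10 min → luminescence.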
Gal4-VP16 FLuc: Gal4-VP16 reporter inhibition counter-screen; actives 3.5% (n = 310,000); Drosophila S2 Gal4-VP16 UAS-luciferase, luminescence, 20 h; Potency, µM (doses to about 53.6 µM), inactives show top-dose activity, negative = inhibition, hits mostly inhibitors;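 further: Gal4-VP16 expression switched on by copper sulfate through the metallothionein promoter; potency means the concentration at half of the fitted maximal effect; on the % scale 0 is the no-effect control and ±100 the full control effect; nearly all actives have a fitted effect of over 50% in size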
SW480 rerep: DNA re-replication induction in SW480 cells | SW480 DNA re-replication, Hoechst DNA content imaging, 48 h | Potency, µM (series often up to 46.1 µM), without a hit: at the top dose re-replication activation, most hits filed as activators | actives 1.8% (n = 340,000) | AID 624297; further: potency means the concentration at half of the fitted maximal effect; % of control where 0% means no effect; nearly all actives have a fitted effect of over 55% in size
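250 cells/well; 23 nL cpd via pin tool; 48 hr, 37 C, 5% CO2; Hoechst 40 min; imager read of total nuclear intensity, ex 405/em 500-530 nm.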
IL-1B inflam inh: blocks inflammasome-driven IL-1 beta release | THP-1 LPS/ATP IL-1B secretion, AlphaLISA, 16 h; hits give low values | activity change, % at 57.5 µM | actives 4.7% (n = 360,000) | AID 743279; in the data active means activity change below about -50%; inconclusive means mostly about -30% to -49%; further: on the % scale 0 is the no-effect control and ±100 the full control effect
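THP-1 cells pretreated 1 hr with compounds (up to 57.5 uM final), then stimulated with LPS (250 ng/mL final) plus ATP (1.25 mM final); secreted IL-1B measured by AlphaLISA after 16 hr, decreased signal indicating inhibition.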
Numbers without * were called inactive; i = inactive; ? = inconclusive; . = no result given; [ ] = dose if it differs, or a comment. The list is not random: actives were taken first. Their share in the collection is about 11%. Unless noted, the call rests on the fitted dose curve; in most records, active means well fitted curve in the direction sought with a large enough effect; inconclusive means small, poorly fitted or top-dose-only effect, or another doubt; inactive means no such curve, though single readings can be large; an effect the other way counts as inactive or inconclusive.

SMILES | MCF10A rerep | RORgamma inh | Gal4-VP16 FLuc | SW480 rerep | IL-1B inflam inh
O=C(N/N=C\c1cccnc1)c1ccc(Br)s1 | -10% | 24% | -1% | -29% | i
Cc1ccc(S(=O)(=O)N(C)C)cc1NC(=O)COC(=O)CSc1ccccc1 | -1% | . | . | 1% | 2
COCc1ccccc1C1=CC(=O)C[C@H](c2ccc(F)cc2)C1 | 0% | . | . | ? | -15
Oc1ccccc1/C=N/NC(=S)NC1CC2CC1C1C=CCC21 (centres undefined) | 21µM* | 8.9µM* | 11µM* | ? | ?
COc1cc(OC)cc(C(=O)Oc2c(CN3CCOCC3)cc(Cl)c3cccnc23)c1 | -3% | 4.5µM* | 3.2µM* | ? | -6
CCOC(=O)C(CC)(CC)C(=O)/C=C/c1ccc(Br)cc1 | ? | ? | ? | ? | -103*
CCN(CC)CCN(C(=O)c1ccc2c(c1)OCCO2)c1nc2cc3c(cc2s1)OCO3 | 0% | 25% | 0% | -2% | -28
CC(O)CN(CC(C)O)c1ccc2c(c1)Cc1cc([N+](=O)[O-])ccc1-2 (centres undefined) | 12µM* | . | . | 8.2µM* | ?
CCN(CC)S(=O)(=O)c1ccc(C(=O)OC2CCCCC2CN(C)C)cc1 (centres undefined) | 0.1µM* | -17% | -1% | ? | 0
O=C(C1CCCCC1)N1C[C@H](O)[C@@H](n2cc(C3CC3)nn2)C[C@@H]1c1ccccc1 | . | . | . | . | 11
Cc1cccc(OCC(=O)Nc2cc(C)c(C)cc2O)c1 | -1% | 3.5µM* | -28% | 1% | 15
CCOC(=O)c1c(NC(=O)CNCCO)sc(C)c1C | 11% | ? | -17% | -7% | 1
COc1ccc(OC)c(Nc2nc(N(C)c3ccccc3)nc(N)c2[N+](=O)[O-])c1 | -4% | 0% | 2% | -1% | 24
CC(C)=CCC/C(C)=C/CO/N=C1/C[C@@H](O)[C@@H](O)[C@@H]2[C@@H]3C(=O)N(C4CCCCC4)C(=O)[C@H]3CC[C@H]12 | . | -11%[10 µM] | -1%[10 µM] | . | .
Cc1ccc(CNC(=O)C2CSC3(C)CCC(=O)N23)cc1 (centres undefined) | 0% | . | . | -2% | 3
CC(C)C[C@@H](NC(=O)[C@H](Cc1ccccc1)NC(=O)c1cnccn1)B(O)O | ? | 0.0079µM* | ? | 0.003µM* | .
COCCOC(=O)c1[nH]c2c(c1C)C(=O)CC(c1ccc(N(C)C)cc1)C2 (centres undefined) | 8% | 62% | ? | -3% | -12
O=S(=O)(c1ccccc1)N1CCN(C(=S)NCCc2ccccc2)CC1 | 0% | 66% | -16% | -1% | -51*
CC[C@]12c3[nH]c4ccc(Cl)cc4c3CCN1C(=O)[C@@H](CC(=O)NC/C=C(\C)CCC=C(C)C)C[C@@H]2C(=O)N1CCN(C(=O)c2ccco2)CC1 | ? | . | . | 9% | -29
CC1(C(=O)Nc2ccc3[nH]ncc3c2)CCN1C(=O)C1(c2ccccc2)CC1 (centres undefined) | . | . | . | . | -18
Cc1ccc(C(=O)NC(=S)Nc2ccccc2N2CCOCC2)cc1C | 32% | 4.5µM* | 7.9µM* | ? | -3
CCN(CC)c1ccc(/C=N/NC(=O)c2cccc(S(=O)(=O)N3CCOCC3)c2)cc1 | 0% | 16µM* | ? | -5% | -3
CCN(C(=O)COC(=O)CCCOc1ccccc1)c1c(N)n(Cc2ccccc2)c(=O)[nH]c1=O | 5% | . | . | -7% | -8
Cc1cc(C)c2oc(=O)cc(CN3CCN(Cc4ccccc4)CC3)c2c1 | 10% | 34% | 2% | -22% | 5
O=C(NCc1cccnc1)c1cc2nc(-c3cccs3)cc(C(F)(F)Cl)n2n1 | 5% | 1% | -13% | -4% | -67*
SMILES | MCF10A rerep | RORgamma inh | Gal4-VP16 FLuc | SW480 rerep | IL-1B inflam inh
CCc1ccccc1NC(=O)c1ccc(Cn2cc([N+](=O)[O-])cn2)cc1 | -2% | 37% | 0% | 1µM* | 0
COc1cc(SC)ccc1C(=O)NNC(=O)c1cc(C)oc1C | ? | . | . | 0% | -3
Cc1nc2ccccn2c1-c1csc(Nc2ccc(C(=O)O)cc2)n1 | 12µM* | 6% | 1% | 12µM* | 95
Cc1ccc(NC(=O)/C(C#N)=C(\N)C(Cl)(Cl)Cl)nc1 | 18µM* | -32% | -5% | 8% | -100*
CC(Oc1ccc(F)cc1)C(=O)Nc1cccc(S(=O)(=O)N(C)c2ccccc2)c1 (centres undefined) | . | . | . | . | 9
CN(C)/C=C/C(=O)c1ccccc1 | -1% | 13% | -9% | -19% | -3
COc1ccc(/C=C2\SC(=S)N(CCCC(=O)NNC(=O)c3ccccc3O)C2=O)cc1 | 23% | 0.71µM* | 1.6µM* | 30% | 69
COc1ccc(N=Cc2c(O)ccc3ccccc23)cc1 | -1% | ? | -24% | 4% | -6
COc1ccc(Cn2cc(CN3CCc4onc(-c5ccc(Br)cc5)c4C3=O)nn2)cc1 | . | . | . | . | 0
CC(C)C(=O)N(Cc1ccc(F)cc1)Cc1nc2ccccc2c(=O)[nH]1 | ? | 11µM* | -24% | -10% | 8
Cc1ccsc1C=Nc1ccc(O)cc1 | ? | 10µM* | ? | ? | -99*
Cn1c(=O)n(C)c2cc(S(=O)(=O)Nc3ccccc3O)ccc21 | -5% | 16% | -3% | -9% | 11
Cc1ccc(NC(=O)CCn2c(=S)oc3ccccc32)cc1 | -12% | 28% | -6% | 8% | 13
CCCN(CC(=O)Nc1ccccc1C)C(=O)C1CCN(S(=O)(=O)c2ccccc2C(F)(F)F)CC1 | 13% | . | . | 6% | -2
O=C(CCN1CCc2ccccc2CC1)c1ccc2c(c1)OCCO2 | 1.3µM* | 6.3µM* | 4µM* | 13µM* | -58*
CC(=O)Nc1ccc(S(=O)(=O)c2ccnc3cc(Cl)ccc23)cc1 | . | . | . | . | -103*
CC1CC(C)CN(S(=O)(=O)c2ccc(C(=O)Nc3sccc3C(N)=O)cc2)C1 (centres undefined) | ? | -14% | ? | -6% | 24
CC1(C)CC(=O)C=C(c2n[nH]nc2-c2ccccc2)C1 | . | . | . | . | 15
CCOC(=O)c1sc(NC(=O)CSc2nc3cccnc3n2C)nc1C | -3% | 0% | 1% | -30% | 36
O=C(CN1C(=O)NC2(CCCC2)C1=O)Oc1ccc2ccc(=O)oc2c1 | -6% | . | . | -3% | -19
CN1CCN(C2=Cc3ccccc3Sc3cc(F)c(F)cc32)CC1 | -14% | 7.9µM* | 7.9µM* | 1% | -62*
CCN(CCCNC(=O)Cn1ncc2c([nH]c3ccc(C)cc32)c1=O)c1ccccc1 | 2% | -11% | -11% | 1% | 11
Cc1ccc(O)c(Nc2c3ccccc3nc3ccccc23)c1 | ? | -32% | ? | ? | -95*
CC(=C/c1ccccc1)/C=N/n1c(-c2ccco2)n[nH]c1=S | 12% | 17% | -1% | -25% | 0
Cc1noc(C)c1COc1ccc(C(=O)NCC(c2c(F)cccc2Cl)N(C)C)cc1 (centres undefined) | 4% | . | . | -10% | 13
Cc1ccc(S(=O)(=O)n2c3ccccc3c3nnc(C(=O)c4ccccc4)nc32)cc1 | . | 25%[10 µM] | -1%[10 µM] | . | .
CN1CCC(N(C)C(=O)c2ccc(Cl)c(S(=O)(=O)Nc3cc(Cl)ccc3Cl)c2)CC1 | 5% | . | . | -16% | -12
